Measured values reported in PubChem BioAssay (Tox21).
Results filed as inconclusive are left out. A call without a number means that no potency is given here. The source made the active and inactive calls. Unless noted, calls come from the whole dose curve; as a rule, active = well fitted curve in the direction sought with a large enough effect in the repeat runs; inconclusive = weak or mixed curves; inactive = no such curve, though single readings can be large; an effect the other way counts as inactive or inconclusive.

Molecular target: Androgen receptor (Homo sapiens) (UniProt P10275)
Assay: qHTS assay to identify small molecule antagonists of the androgen receptor (AR) signaling pathway (AID 743035; active = well fitted inhibition curve with a large enough effect in the signal ratio in the repeat runs, not every such curve was filed as active; the % refers to the signal ratio; note: potency is the fitted concentration of half-maximal effect)
Details: HEK293 AR-UAS-bla, R1881-stimulated, beta-lactamase FRET, 16 h; series mostly up to 58.5 µM
In short: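 R1881 agonist challenge of a HEK293 UAS-beta-lactamase AR reporter line in the presence of compound (16 h, 37C); signal taken as FRET fluorescence after 2 h with LiveBLAzer B/G substrate at room temperature.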

Sequence of Androgen receptor (Homo sapiens) (P10275 whole entry, looked up): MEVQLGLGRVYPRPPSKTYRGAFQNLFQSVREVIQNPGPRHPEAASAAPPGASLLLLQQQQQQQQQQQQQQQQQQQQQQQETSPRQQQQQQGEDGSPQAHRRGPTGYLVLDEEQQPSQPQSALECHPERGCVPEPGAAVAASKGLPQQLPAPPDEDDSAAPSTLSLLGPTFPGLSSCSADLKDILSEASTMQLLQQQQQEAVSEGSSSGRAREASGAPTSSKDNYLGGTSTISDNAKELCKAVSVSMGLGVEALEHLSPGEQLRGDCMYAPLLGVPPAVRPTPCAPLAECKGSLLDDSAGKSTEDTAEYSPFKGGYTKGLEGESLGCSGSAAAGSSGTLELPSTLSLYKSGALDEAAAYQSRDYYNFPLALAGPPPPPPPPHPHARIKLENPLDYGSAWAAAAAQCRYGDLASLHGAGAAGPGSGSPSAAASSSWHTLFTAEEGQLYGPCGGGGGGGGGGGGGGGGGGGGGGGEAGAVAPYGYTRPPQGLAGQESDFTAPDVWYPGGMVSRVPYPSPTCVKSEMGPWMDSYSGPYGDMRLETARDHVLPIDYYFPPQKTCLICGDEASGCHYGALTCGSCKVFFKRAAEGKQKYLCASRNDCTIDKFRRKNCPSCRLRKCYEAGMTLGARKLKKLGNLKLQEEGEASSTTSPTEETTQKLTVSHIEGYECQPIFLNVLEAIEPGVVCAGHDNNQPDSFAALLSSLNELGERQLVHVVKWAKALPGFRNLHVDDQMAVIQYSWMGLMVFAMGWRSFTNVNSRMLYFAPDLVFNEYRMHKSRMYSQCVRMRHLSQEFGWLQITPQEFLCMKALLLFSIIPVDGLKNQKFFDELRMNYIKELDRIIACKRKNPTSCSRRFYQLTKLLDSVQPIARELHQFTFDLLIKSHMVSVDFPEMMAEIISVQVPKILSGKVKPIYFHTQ

| SMILES | Potency |
| --- | --- |
| Cc1cc(C)c(S(=O)(=O)O)cc1N=Nc1cc(S(=O)(=O)O)c2ccccc2c1O | inactive |
| CCCCCCCC/C=C\CCCCCCCC(N)=O | inactive |
| CCC(C)N(C)C(=O)c1cc2ccccc2c(-c2ccccc2Cl)n1 (stereo unspecified) | 28.2 µM (active) |
| O=C(Cl)c1ccc([N+](=O)[O-])cc1 | inactive |
| CNCC[C@@H](Oc1ccccc1C)c1ccccc1 | inactive |
| Cc1cc(NC(=O)C(=O)O)cc(C)c1Oc1ccc(O)c2c1CCC2 | inactive |

Molecular target: Androgen receptor (Homo sapiens) (UniProt P10275)
Assay: qHTS assay to identify small molecule agonists of the androgen receptor (AR) signaling pathway (AID 743036; active = well fitted activation curve with a large enough effect in the signal ratio in the repeat runs, with a control signal flat, not every such curve was filed as active; the % refers to the signal ratio)
Details: HEK293 AR-UAS-bla GripTite, beta-lactamase FRET ratio, 16 h; series mostly up to 62.4 µM
In short: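 Reporter line: GeneBLAzer AR-UAS-bla-GripTite (HEK293). Steps: plate cells, 4 h rest, add compounds, 16 h at 37C, add LiveBLAzer B/G substrate, 2 h at RT, read fluorescence.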

| SMILES | outcome |
| --- | --- |
| Cc1cc(C)c(S(=O)(=O)O)cc1N=Nc1cc(S(=O)(=O)O)c2ccccc2c1O | inactive |
| CCCCCCCC/C=C\CCCCCCCC(N)=O | inactive |
| CCC(C)N(C)C(=O)c1cc2ccccc2c(-c2ccccc2Cl)n1 (stereo unspecified) | inactive |
| CNCC[C@@H](Oc1ccccc1C)c1ccccc1 | inactive |
| CCCCOC(O)CC (stereo unspecified) | inactive |
| Cc1cc(NC(=O)C(=O)O)cc(C)c1Oc1ccc(O)c2c1CCC2 | inactive |

Molecular target: Androgen receptor (Homo sapiens) (UniProt P10275)
Assay: qHTS assay to identify small molecule agonists of the androgen receptor (AR) signaling pathway using the MDA cell line (AID 743040; note: nearly all actives have a fitted effect of over 20% in size)
Details: MDA-kb2 AR-luc cells, MMTV luciferase, 16 h; series mostly up to 70.3 µM
In short: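 Agonist activity is measured as luciferase luminescence in human MDA-kb2 cells whose MMTV reporter responds to both AR and GR. Compounds in DMSO incubate 16 h at 37C, 0% CO2, and ONE-Glo is read after 30 min.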

| SMILES | Potency |
| --- | --- |
| Cc1cc(C)c(S(=O)(=O)O)cc1N=Nc1cc(S(=O)(=O)O)c2ccccc2c1O | inactive |
| CCCCCCCC/C=C\CCCCCCCC(N)=O | inactive |
| O=C(c1ccc(O)cc1)c1ccc(O)cc1 | inactive |
| CCC(C)N(C)C(=O)c1cc2ccccc2c(-c2ccccc2Cl)n1 (stereo unspecified) | inactive |
| CNCC[C@@H](Oc1ccccc1C)c1ccccc1 | inactive |
| CCCCOC(O)CC (stereo unspecified) | inactive |
| Cc1cc(NC(=O)C(=O)O)cc(C)c1Oc1ccc(O)c2c1CCC2 | inactive |

Tested on: not listed separately
Assay: qHTS assay to identify small molecule antagonists of the androgen receptor (AR) signaling pathway using the MDA cell line - cell viability counter screen (AID 743041; note: nearly all actives have a fitted effect of over 45% in size; note: potency is the fitted concentration of half-maximal effect)
Details: MDA-kb2 viability, CellTiter-Fluor, 16 h, cells co-treated with R1881 androgen agonist; series mostly up to 70.3 µM
In short: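 qHTS viability read-out; MDA-kb2 AR-luc; R1881-stimulated; 16 h exposure at 37C, 0% CO2; CellTiter-Fluor, 30 min; fluorescence intensity.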

| SMILES | Potency |
| --- | --- |
| Cc1cc(C)c(S(=O)(=O)O)cc1N=Nc1cc(S(=O)(=O)O)c2ccccc2c1O | 30.6 µM (active) |
| CC(C)=CCCC(C)CC=O (stereo unspecified) | inactive |
| NC[C@H]1O[C@H](O[C@H]2[C@H](O)[C@@H](O[C@H]3O[C@H](CO)[C@@H](O)[C@H](N)[C@H]3O)[C@H](N)C[C@@H]2N)[C@H](O)[C@@H](O)[C@@H]1O | inactive |
| CCCCCCCC/C=C\CCCCCCCC(N)=O | inactive |
| CCOC(=S)SSC(=S)OCC | inactive |
| CCOc1cc(OCC)c(C(=O)CCC(=O)O)cc1OCC | inactive |
| Oc1ccc2c(c1)OCO2 | inactive |
| CC(=O)NCCCS(=O)(=O)O | inactive |
| O=C(c1ccc(O)cc1)c1ccc(O)cc1 | inactive |
| COc1ccc2[nH]c(S(=O)Cc3ncc(C)c(OC)c3C)nc2n1 (stereo unspecified) | inactive |
| N#CCc1cccc(C(F)(F)F)c1 | inactive |
| O=CNc1ccccc1 | inactive |
| CC(=O)c1c(C)c([N+](=O)[O-])c(C(C)(C)C)c([N+](=O)[O-])c1C | inactive |
| CC(=O)Nc1ccc(/C=N/NC(N)=S)cc1 | inactive |
| CCN(CC)CCNC(C(=O)OCCC(C)C)c1ccccc1 (stereo unspecified) | inactive |
| CCC(C)N(C)C(=O)c1cc2ccccc2c(-c2ccccc2Cl)n1 (stereo unspecified) | inactive |

| SMILES | Potency |
| --- | --- |
| CC(C)c1cccc(C(C)C)c1NC(=O)NS(=O)(=O)c1cc(C(C)(C)O)co1 | inactive |
| CCOc1ccc2[nH]cc(C(=O)NCc3ccccc3)c(=O)c2n1 | inactive |
| CCCCOC(=O)c1ccccc1C(=O)OCC(CC)CCCC (stereo unspecified) | inactive |
| CNCC[C@@H](Oc1ccccc1C)c1ccccc1 | inactive |
| CCN(CC)CCc1nc(-c2ccccc2)no1 | inactive |
| CC1CCc2cc(F)cc3c(=O)c(C(=O)O)cn1c23 (stereo unspecified) | inactive |
| CNS(=O)(=O)Cc1ccc2[nH]cc(CCN(C)C)c2c1 | inactive |
| CCCCOC(O)CC (stereo unspecified) | inactive |
| CC[C@H](C)[C@H](N)C(=O)O | inactive |
| Nc1nc(CC(=O)O)cs1 | inactive |
| CCN1CCC[C@H]1CNC(=O)c1c(OC)ccc(Br)c1OC | inactive |
| O=C(NN1CCCC1)NS(=O)(=O)c1ccc(Cl)cc1 | inactive |
| CC1=CCC(C(C)C)C=C1 (stereo unspecified) | inactive |
| Cc1cc(NC(=O)C(=O)O)cc(C)c1Oc1ccc(O)c2c1CCC2 | inactive |
| CN1CCC(OC(c2ccccc2)c2ccccc2)CC1 | inactive |

Molecular target: Androgen receptor (Homo sapiens) (UniProt P10275)
Assay: qHTS assay to identify small molecule antagonists of the androgen receptor (AR) signaling pathway using the MDA cell line (AID 743042; note: nearly all actives have a fitted effect of over 55% in size)
Details: MDA-kb2 AR-luc, MMTV luciferase, R1881 antagonist, 16 h; series mostly up to 70.3 µM
In short: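 MDA-kb2 cells (human breast carcinoma, stably carrying an MMTV-luciferase reporter responsive to AR and GR) were plated at 3,000 cells/well and preincubated 5 hr at 37C, then given compound plus R1881 agonist for 16 h. ONE-Glo luminescence was read.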

| SMILES | Potency |
| --- | --- |
| Cc1cc(C)c(S(=O)(=O)O)cc1N=Nc1cc(S(=O)(=O)O)c2ccccc2c1O | inactive |
| CCCCCCCC/C=C\CCCCCCCC(N)=O | inactive |
| O=C(c1ccc(O)cc1)c1ccc(O)cc1 | inactive |
| O=C(Cl)c1ccc([N+](=O)[O-])cc1 | inactive |
| CCCCOC(O)CC (stereo unspecified) | inactive |
| Cc1cc(NC(=O)C(=O)O)cc(C)c1Oc1ccc(O)c2c1CCC2 | inactive |
